Screens from PubChem BioAssay.
HTT ATP protect = qHTS Multiplex Assay to Identify Dual Action Probes in a Cell Model of Huntington: Cytoprotection (ATP). PC12 HTT-Q103 induced, cytoprotection, ATP luminescence, 40 h. Potency, µM (highest dose often 56.4 µM), for inactives: cytoprotection (ATP increase), actives largely listed as activators. hit rate 0.14% among 230,000; note: % of control where 0% means no effect; nearly all actives have a fitted effect of over 45% in size
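ATP quantification (ATPlite) reports survival of PC12 cells in which tebufenozide, 100 nM final, switches on Htt exon 1 with 103 glutamines linked to GFP; compounds are titrated.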
HttQ103 aggreg = qHTS Multiplex Assay to Identify Dual Action Probes in a Cell Model of Huntington: Aggregate Formation (GFP). PC12 HttQ103-GFP aggregates, Acumen cytometry, 40 h. Potency, µM (titrated, usually from 46.1 µM), for inactives: at the top dose activity change, negative = inhibition, hits mostly inhibitors. hit rate 1.1% among 220,000. AID 1688, 2009; note: % is set by controls: 0 for no effect and ±100 for the full control effect; nearly all actives have a fitted effect of over 60% in size
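Quantitative HTS on tebufenozide-induced (100 nM) PC12 cells stably expressing polyQ103 Huntingtin exon 1–GFP. Reduction of bright GFP aggregates, detected by laser scanning cytometry after lysis, identified actives across the titration.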
PINK1 modulator = A Quantitative High throughput Screen to Identify Chemical Modulators of PINK1 Expression; PINK1 immunofluorescence, high-content cytometry, 24 h; Potency, µM (titrated, usually from 76.6 µM), inactives show at the top dose activation (PINK1 increase), hits mostly activators; hit rate 0.2% among 410,000; active = well fitted activation curve with a large enough effect; inconclusive = small, poorly fitted or top-dose-only effect; cell line not stated here; note: % of control where 0% means no effect; nearly all actives have a fitted effect of over 65% in size
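Stable cell line treated 24 h with compounds at 5 concentrations (CCCP controls), then fixed and immunostained for PINK1 plus nuclear and cell stains; PINK1 immunofluorescence quantified by laser-scanning microplate cytometry.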
Epigenetic reg = Quantitative High-Throughput Screen for Regulators of Epigenetic Control; hit rate 0.2% among 280,000; AID 1865, 2009; Potency, µM (top dose mostly 53.9 µM), for inactives: top-dose GFP activation, hits mostly activators; murine LDR cells, GFP reporter derepression, 30 h; note: % of control where 0% means no effect; nearly all actives have a fitted effect of over 60% in size
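In this reporter-derepression format, murine cells bearing a silenced integrated CMV-GFP locus incubate with test compound (30 h, 37 C), then are washed and imaged; fluorescent objects of 20–120 um count as induced cells.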
* = called active by the depositor; ? = inconclusive; . = no result given; ! = not active in a repeat; [ ] = dose if it differs, or a comment. The full list was thinned out, with hits kept by preference. Unless noted, calls come from the whole dose curve; as a rule, active = well fitted curve in the direction sought with a large enough effect; inconclusive = small, poorly fitted or top-dose-only effect, or another doubt; inactive = no such curve, though single readings can be large; an effect the other way counts as inactive or inconclusive. Potency is the fitted concentration of half-maximal effect.

SMILES | HTT ATP protect | HttQ103 aggreg | PINK1 modulator | Epigenetic reg
COc1ccc(OCC(O)CNC(=O)c2ccc(Br)cc2)cc1 (centres undefined) | 11% | -14% | -14%[38.3 µM] | -1%
N#CC1=C(N)N2C(=C(C#N)C1c1ccc(Br)cc1)Nc1ccccc12 (centres undefined) | -60%[10 µM] | ? | ? | -1%
CN1OC[C@@H]2CN(Cc3ccccc3)[C@H](c3ccc(-n4ccnc4)cc3)C[C@@H]21 | . | . | 1% | .
Cc1ccc(-n2ccc(=O)c(-c3ccnc(SCc4cccc(Cl)c4)n3)n2)cc1 | -60% | 2% | -2% | 2%
Cc1ccc(Cl)cc1N1CCN(C(=O)C2CCN(S(=O)(=O)c3cccnc3)CC2)CC1 | 10% | 11µM* | -2% | 0%
N=c1c2c(n(Cc3ccc(Cl)c(Cl)c3)c3c1CCC3)CCCC2 | -7% | -1% | ? | -1%
COc1ccc(CCNc2nc(SCc3cccc(F)c3)nc3ccccc23)cc1OC | . | . | 0% | 4%
Cc1cc(=O)[nH]c(SCC(=O)Nc2cccc3ccccc23)c1C#N | 20% | 3.2µM* | -5%[38.3 µM] | 1%
COc1cccc(/C=N/Nc2nc3ccccc3n3cnnc23)c1O | -42%[10 µM] | 8.9µM* | 7% | 1%
COC(=O)/C=C/S(=O)(=O)c1ccc(NC(C)=O)cc1 | -141% | 10µM* | . | -2%
CC1=CC(C)=Nc2ccc(C)cc2N1 | ? | 0.89µM*! | 0% | -1%
CCc1ccc(C(=O)NNC(=O)Cn2c(=O)cnc3ccccc32)cc1 | . | . | 1% | .
O=C(O)c1ccc(NS(=O)(=O)Cc2ccccc2)cc1 | -4%[10 µM] | . | . | .
Cn1cc(/C=C/c2cc[n+](C)cc2)c2cc(F)ccc21 | . | . | 11µM* | .
CN1CCc2c(sc(NC(=O)c3ccc(S(=O)(=O)N4CCc5ccccc54)cc3)c2C(N)=O)C1 | 7%[10 µM] | 0%[9.22 µM] | . | ?
O=C(Nc1nc(-c2ccccn2)cs1)c1ccc(Cl)s1 | -95%[10 µM] | 0.89µM* | 1% | 22µM*
CCN(C(=O)CSc1nc2cc(Cl)ccc2c(=O)n1CC(C)C)C1CCS(=O)(=O)C1 (centres undefined) | . | . | 9% | .
COc1ccc(C2COc3cc(O)ccc3C2)c(OC)c1O (centres undefined) | . | . | 4% | .
CC1=CC(=C2C(=O)c3ccccc3C2=O)C=C(C)N1Cc1ccco1 | -35% | -4% | 5% | 5%
O=S(=O)(Nc1cccc2cccnc12)c1ccc(S(=O)(=O)N2CCCC2)cc1 | 0%[10 µM] | 0.79µM* | . | -1%
O=C(O)CN(CC(=O)O)Cc1cc2c(-c3ccccc3C(=O)O)c3cc(CN(CC(=O)O)CC(=O)O)c(=O)cc-3oc2cc1O | . | 0.18µM* | . | ?
COc1cc(C(=O)Nc2nccs2)ccc1OCc1c(C)noc1C | 6% | -1% | 11µM* | 0%
O=C(NC(NC(=S)Nc1ccccc1)C(Cl)(Cl)Cl)c1cccc(Cl)c1 (centres undefined) | -71% | 11µM* | ? | -1%
COc1ccc(Oc2cnc3ccccc3n2)cc1 | -30% | 11µM* | 0% | -3%
O=C(Nc1nccs1)c1cc2c(s1)CCCCC2 | -69%[10 µM] | 13µM* | 0% | 0%
SMILES | HTT ATP protect | HttQ103 aggreg | PINK1 modulator | Epigenetic reg
COc1ccc(Cn2ccnc2SCC(=O)Nc2nc3ccccc3s2)cc1 | . | . | -1% | -1%
Cc1cc(C)nc(SCC(=O)N/N=C/c2cc(C)n(-c3ccccc3C)c2C)n1 | . | ? | 5% | 0%
COc1ccc(OCCSc2ncnc3nc[nH]c23)cc1 | -31% | -33% | -1% | 1%
COc1ccc(CC(N)C(=O)NC2C(CO)OC(n3cnc4c(N(C)C)ncnc43)C2O)cc1 (centres undefined) | -94% | 13µM* | . | 4%
COC(=O)c1cc2nc(-c3ccccc3)cc(C)n2n1 | -22% | -6% | -3% | 0%
O=C(Oc1c(Cl)cc(Cl)c2cccnc12)c1ccco1 | -60% | ? | 6% | ?
O=C1C=CCC(/C=C/c2ccccc2)O1 (centres undefined) | . | 10µM* | -2% | 6%
Cc1ccc(OCCSCc2nnc(NC(=O)Nc3cccc(Cl)c3)s2)cc1 | . | 8.9µM* | ? | -2%
Fc1ccccc1Nc1nc2ccccc2n2nnnc12 | -26% | -12% | 11% | ?
CN1CCCCCC1=Nc1ccc([N+](=O)[O-])cc1 | . | . | -1% | .
COc1cccc(N(C(=O)CNC(=O)c2ccco2)C(C(=O)NC2CCCC2)c2ccncc2)c1 (centres undefined) | 7%[10 µM] | 8% | 1% | 0%
O=CN1CCN(C(=O)CN2C(=O)c3ccccc3C2=O)CC1 | 11% | 4% | -1% | 0%
CC(=O)Nc1cnc(-c2cc(C)c(O)c(C)c2)cn1 | . | . | 5% | .
COc1ccc(C2(c3ccc(OC)cc3)NC(=O)N(CC(=O)Nc3ccccc3C)C2=O)cc1 | . | . | 2% | .
CC1=C(C(=O)OCc2ccc3c(c2)OCO3)C(c2ccc(Cl)cc2)NC(=O)N1 (centres undefined) | -3% | 1µM* | -2%[38.3 µM] | 1%
CCCc1c(C(=O)N/N=C/c2ccncc2)nnn1-c1nonc1N | . | . | -1% | .
CCCNC(=O)c1cc(C2CCCCN2C(=O)OCCF)on1 (centres undefined) | . | . | 3% | .
CC(=O)c1c(C)n(-c2ccccc2)c2ccc(O)cc12 | 26% | 10µM* | -1% | 1%
CCN=c1scc(-c2ccc3c(c2)NC(=O)CO3)n1N=C1CCCC1 | -43% | 11µM* | 2% | 2%
CCOc1nc(SCCOc2ccccc2)nc(N(C)C)n1 | ? | 0.45µM* | 0% | -2%
O=C(Oc1ccc(/C=N/NC(=O)c2ccccc2O)cc1)c1ccccc1 | -7% | -18% | -1% | 1%
Cc1cc(C)n(C(=O)/C(C#N)=N/Nc2cc(Cl)cc(Cl)c2)n1 | -161% | 13µM* | 25µM* | -1%
Cc1ccc2oc(-c3ccccc3)c(C(=O)O)c(=O)c2c1 | -59% | 10µM* | 1% | -1%
COc1ccc(-c2cc(C(F)F)n3ncc(C(=O)N4CCc5ccccc54)c3n2)cc1 | -69%[10 µM] | 1.6µM* | 5% | ?
CCOc1ncccc1C(=O)OCC(=O)N1CCC(C)CC1 | . | . | 0% | .
FC(F)(F)c1cccc(NC(=S)NNC(=S)Nc2ccc(Cl)cc2)c1 | 22%[10 µM] | -11%[9.22 µM] | . | -1%
Cc1ccc(C)c(S(=O)(=O)NCc2ccncc2)c1 | -15% | 10µM* | 1% | -1%
COc1cccc(C(=O)Oc2c(CN3CCOCC3)cc(Cl)c3cccnc23)c1 | -93%[10 µM] | 11µM* | -2% | 4.5µM*
COc1ccc(C2CC(C(F)(F)F)n3nc(C(=O)N(C)Cc4cn(C)nc4C)c(Cl)c3N2)cc1 (centres undefined) | -11% | -8% | 0% | -1%
CCOc1ccc(S(=O)(=O)n2cnc3cc(C)c(C)cc32)cc1 | 1%[10 µM] | 11µM* | ? | 0%
